The nature of test [1]: qHTS assay to identify small molecule antagonists of the estrogen receptor alpha (ER-alpha) signaling pathway using the BG1 cell line in the presence of 0.1 nM 17-beta-estradiol - cell viability counter screen (AID 1259241). Further: nearly all actives have a fitted effect of over 40% in size. Further: potency means the concentration at half of the fitted maximal effect. The settings on record: VM7Luc4E2 (BG1) viability, CellTiter-Fluor protease, 22 h, 0.1 nM estradiol agonist added; series mostly up to 92.4 µM. The method in brief: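 Following 5 days in phenol red-free medium with charcoal-stripped serum, VM7Luc4E2 cells received test compounds alongside 0.1 nM 17beta-estradiol (final) at 37C for 22 hr. Live cells were then quantified via protease-substrate fluorescence.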

Test [2] can be described thus: qHTS assay to identify small molecule antagonists of the androgen receptor (AR) signaling pathway using the MDA cell line in the presence of 0.5 nM R1881 - cell viability counter screen (AID 1259242). Further: nearly all actives have a fitted effect of over 45% in size. Further: potency means the concentration at half of the fitted maximal effect. Particulars: MDA-kb2 viability, CellTiter-Fluor protease fluorescence, 16 h; series mostly up to 92.4 µM. The method in brief:
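Live-cell protease activity was measured by CellTiter-Fluor fluorescence after 30 min. Before that, MDA-kb2 MMTV-luciferase cells had 16 hr at 37C without CO2, exposed to test compounds and 0.5 nM R1881 final.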
(qHTS replaces the single test concentration by a dilution series.)

Test [3] can be described thus: qHTS assay to identify small molecule HDAC inhibitors (AID 1259364). Further: nearly all actives have a fitted effect of over 45% in size. Further: potency means the concentration at half of the fitted maximal effect. Particulars: HCT-116 HDAC-Glo I/II luminescence, 2 h; series mostly up to 92.4 µM. The method in brief: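 Luminescence read after 30 min room-temperature HDAC-Glo incubation measures cellular class I/II HDAC activity. Compounds were applied for 2 hr at 37 C to HCT-116 wild-type cells seeded the day before.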

Test [4] in a line: qHTS assay to identify small molecule HDAC inhibitors - cell viability counter screen (AID 1259365). Further: nearly all actives have a fitted effect of over 50% in size. Further: potency means the concentration at half of the fitted maximal effect. Particulars: HCT-116 viability, CellTiter-Glo ATP luminescence, 2 h; series mostly up to 92.4 µM. The method in brief: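 HCT-116 wild-type, overnight attachment; 2hr drug exposure, 37C; CellTiter-Glo luminescent ATP readout after 30min RT.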
Test [5] is described as follows: qHTS assay to identify small molecule agonists of the sonic hedgehog signaling (Shh) pathway - cell viability counter screen (AID 1259366). Further: nearly all actives have a fitted effect of over 50% in size. Further: potency means the concentration at half of the fitted maximal effect. The settings on record: NIH/3T3 Gli1-Luc viability, CellTiter-Fluor, 24 h; series mostly up to 92.4 µM. The method in brief:
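Compounds in DMSO were pin-transferred onto 3T3 Gli1-Luc cells that had settled 4hr; plates then stood 24hr at 37C and 5% CO2. One hour before the end, CellTiter-Fluor was added and fluorescence recorded.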

Test [6] in a line: qHTS assay to identify small molecule antagonists of the sonic hedgehog signaling (Shh) pathway - cell viability counter screen (AID 1259367). Further: nearly all actives have a fitted effect of over 55% in size. Further: potency means the concentration at half of the fitted maximal effect. Particulars: NIH/3T3 Gli1-Luc viability, CellTiter-Fluor, 24 h; series mostly up to 42.5 µM. In short, it runs like this: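 Conditioned medium drove Shh signaling in 3T3 Gli1-Luc cells exposed to compounds at 37C and 5% CO2. Viability was determined from CellTiter-Fluor fluorescence, with reagent incubated 1 hr after 23 hr of treatment.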

A short description of test [7]: qHTS assay to identify small molecule agonists of the sonic hedgehog signaling (Shh) pathway (AID 1259368; calls by dose curve;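 further: NIH/3T3-derived 3T3Gli1-Luc cells carrying a stable Gli1-driven firefly luciferase reporter; nearly all actives have a fitted effect of over 15% in size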). The settings on record: NIH/3T3 Gli1-Luc reporter, luciferase, 24 h; series mostly up to 92.4 µM. In short, it runs like this: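 Luminescence was read after 30 min at room temperature with luciferase reagent. Before that, 3T3Gli1-Luc cells (NIH/3T3 clone, stable Gli1-Luc reporter; 2,000/well) were exposed to compounds for 24 hr at 37C, 5% CO2, compounds being added 4 hr post-plating.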

A short description of test [8]: qHTS assay to identify small molecule antagonists of the sonic hedgehog signaling (Shh) pathway (AID 1259369; calls by dose curve; further: nearly all actives have a fitted effect of over 45% in size; further: potency means the concentration at half of the fitted maximal effect). The settings on record: NIH/3T3 Gli1-Luc reporter, Shh antagonist, luminescence 24 h; series mostly up to 92.4 µM. The method in brief:
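Antagonist mode: compound added to 3T3 Gli1-Luc cells followed by conditioned-medium stimulation, 24 h at 37 C, 5% CO2. Inhibition taken as loss of Gli1-driven luciferase luminescence.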

The target in test [9] is Estrogen receptor beta (Homo sapiens) (UniProt Q92731). Nature of the test: qHTS assay to identify small molecule agonists of the estrogen receptor beta (ER-beta) signaling pathway (AID 1259377; active means well fitted activation curve with a large enough effect in the signal ratio in the repeat runs, not every such curve was filed as active; the % refers to the signal ratio). The settings on record: ER-beta-UAS-bla HEK293T, beta-lactamase FRET ratio, 16 h; series mostly up to 92.4 µM. In short, it runs like this: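 qHTS in ER-beta-UAS-bla HEK293T cells: 6 hr settling, then 16 hr compound at 37C, then LiveBLAzer substrate 2 h at RT before fluorescence reading.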
Sequence of Estrogen receptor beta (Homo sapiens) (Q92731 whole entry, looked up): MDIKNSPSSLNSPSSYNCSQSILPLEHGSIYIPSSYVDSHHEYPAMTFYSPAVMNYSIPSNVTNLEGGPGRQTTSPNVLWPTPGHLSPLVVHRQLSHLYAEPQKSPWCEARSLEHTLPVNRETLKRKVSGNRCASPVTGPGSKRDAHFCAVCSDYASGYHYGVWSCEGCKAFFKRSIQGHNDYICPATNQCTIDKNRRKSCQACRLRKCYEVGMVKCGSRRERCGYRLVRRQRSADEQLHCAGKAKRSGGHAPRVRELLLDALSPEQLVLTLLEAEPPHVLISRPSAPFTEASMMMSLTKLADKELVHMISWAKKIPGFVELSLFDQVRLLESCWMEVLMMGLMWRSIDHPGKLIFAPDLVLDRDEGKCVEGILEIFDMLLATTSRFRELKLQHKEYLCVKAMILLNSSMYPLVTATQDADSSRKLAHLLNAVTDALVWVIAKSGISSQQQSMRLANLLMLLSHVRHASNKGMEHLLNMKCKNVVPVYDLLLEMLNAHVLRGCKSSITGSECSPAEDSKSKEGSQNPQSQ

For test [10] the target is unchanged. In words: qHTS assay to identify small molecule antagonists of the estrogen receptor beta (ER-beta) signaling pathway (AID 1259378; active means well fitted inhibition curve with a large enough effect in the signal ratio in the repeat runs, not every such curve was filed as active; the % refers to the signal ratio; further: potency means the concentration at half of the fitted maximal effect). The settings on record: ER-beta-UAS-bla HEK293T, beta-lactamase FRET ratio, 16 h; series mostly up to 92.4 µM. The method in brief:
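ER-beta-UAS-bla HEK293T (GripTite) cells in 2% charcoal-stripped FBS medium were preincubated 6 hr at 37C, dosed with compound, then stimulated with 1 nM E2 (final) for 16 hr; beta-lactamase reporter read by B/G FRET fluorescence after 2 hr substrate loading.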

The nature of test [11]: qHTS assay to identify small molecule agonists of the androgen receptor (AR) signaling pathway in the presence of an antagonist - cell viability counter screen (AID 1259379). Further: nearly all actives have a fitted effect of over 25% in size. Further: potency means the concentration at half of the fitted maximal effect. The settings on record: MDA-kb2 viability, CellTiter-Fluor, 16 h; series mostly up to 92.4 µM. The method in brief: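 Cytotoxicity counter-screen run in the same wells as the nilutamide-challenged (3.0 µM final) AR agonist assay in MDA-kb2 cells. Compounds tested at 15 concentrations for 16 h, 37 °C without CO2; CellTiter-Fluor fluorescence read.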

The nature of test [12]: qHTS assay to identify small molecule agonists of the estrogen receptor beta (ER-beta) signaling pathway - cell viability counter screen (AID 1259380). Further: nearly all actives have a fitted effect of over 30% in size. Further: potency means the concentration at half of the fitted maximal effect. Particulars: ER-beta-bla HEK293T viability, CellTiter-Glo luminescence, 16 h; series mostly up to 92.4 µM. In short, it runs like this: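 Cell viability counter screen: CellTiter-Glo luminescence (30 min, room temperature) measured in the same wells as the beta-lactamase readout, after 16 hr compound exposure at 37C of ER-beta-bla HEK293T cells in 2% charcoal-stripped FBS medium.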

Test [13] can be described thus: qHTS assay to identify small molecule antagonists of the estrogen receptor beta (ER-beta) signaling pathway - cell viability counter screen (AID 1259382). Further: nearly all actives have a fitted effect of over 55% in size. Further: potency means the concentration at half of the fitted maximal effect. The settings on record: ER-beta-UAS-bla HEK293T viability, CellTiter-Glo luminescence, 16 h; series mostly up to 92.4 µM. In short, it runs like this:
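Cytotoxicity was measured in the same wells by CellTiter-Glo luminescence after 30 min at room temperature. Cells were ER-beta-bla HEK293T in charcoal-stripped serum, given compound together with 1 nM E2 and incubated 16 h at 37C.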

Test [14] in a line: qHTS assay to identify small molecule agonists or antagonists of the thyroid stimulating hormone receptor (TSHR) signaling pathway - wild type cell line counter screen (AID 1259384; calls by dose curve). Particulars: HEK293 wild type, cAMP HTRF counter-screen, stronger effect = higher value; series mostly up to 92.4 µM. The method in brief: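 Wild-type HEK293 cells were plated 18 h at 37 C/5% CO2, pin-dosed with compound plus Ro20-1724 medium, held 30 min at room temperature, then given cAMP-d2 and anti-cAMP-cryptate; fluorescence was read after 1 h. Fifteen concentrations, triplicate.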

The target of test [15] is Thyrotropin receptor (Homo sapiens) (UniProt P16473). Nature of the test: qHTS assay to identify small molecule antagonists of the thyroid stimulating hormone receptor (TSHR) signaling pathway (AID 1259385; calls by dose curve; further: nearly all actives have a fitted effect of over 20% in size; further: potency means the concentration at half of the fitted maximal effect). The settings on record: TSHR-HEK293 cAMP HTRF, TSH-stimulated antagonist mode; series mostly up to 92.4 µM. The method in brief: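 TSHR-HEK293 cells were plated and held 18 h at 37C/5% CO2, then given compound plus Ro20-1724 and stimulated with TSH at 1.5 ng/mL final. After 30 min at room temperature, cAMP was detected with cAMP-d2/anti-cAMP-cryptate (1 h) by fluorescence.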
Sequence of Thyrotropin receptor (Homo sapiens) (P16473 whole entry, looked up): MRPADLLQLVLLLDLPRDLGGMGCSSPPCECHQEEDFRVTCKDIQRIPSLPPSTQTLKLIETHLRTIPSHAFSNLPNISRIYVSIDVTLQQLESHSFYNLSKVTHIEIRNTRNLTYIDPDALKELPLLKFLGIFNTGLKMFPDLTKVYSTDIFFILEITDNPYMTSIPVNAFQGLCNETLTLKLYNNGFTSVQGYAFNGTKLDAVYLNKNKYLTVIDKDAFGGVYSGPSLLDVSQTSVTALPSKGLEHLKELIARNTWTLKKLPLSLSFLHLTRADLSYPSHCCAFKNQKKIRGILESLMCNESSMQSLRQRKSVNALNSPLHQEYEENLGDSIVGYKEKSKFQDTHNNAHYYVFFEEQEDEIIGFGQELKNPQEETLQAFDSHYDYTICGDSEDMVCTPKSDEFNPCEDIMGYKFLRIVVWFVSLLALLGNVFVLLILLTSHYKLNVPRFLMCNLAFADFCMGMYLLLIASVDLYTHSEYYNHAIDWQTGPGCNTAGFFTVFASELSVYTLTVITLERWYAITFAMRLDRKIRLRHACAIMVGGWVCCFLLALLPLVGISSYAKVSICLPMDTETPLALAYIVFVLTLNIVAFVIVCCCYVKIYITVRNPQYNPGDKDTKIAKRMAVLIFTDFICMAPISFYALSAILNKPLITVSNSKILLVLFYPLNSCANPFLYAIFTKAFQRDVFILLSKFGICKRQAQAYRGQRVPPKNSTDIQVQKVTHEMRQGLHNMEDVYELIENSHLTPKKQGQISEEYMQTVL

For test [16], the target named is Estrogen receptor (Homo sapiens) (UniProt P03372). Nature of the test: qHTS assay to identify small molecule agonists of the estrogen receptor alpha (ER-alpha) signaling pathway in the presence of an antagonist (AID 1259383; calls by dose curve; further: top concentration of the series differs between compounds; nearly all actives have a fitted effect of over 15% in size). The settings on record: VM7Luc4E2 cells, ERE-luciferase, +ICI-182,780, 22 h; series mostly up to 92.4 µM. In short, it runs like this: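 Agonist-mode confirmation run in the presence of 10.0nM (final) ICI-182,780 antagonist. The reporter was ERE-driven luciferase in VM7Luc4E2 cells, grown in charcoal-stripped serum. Cells were exposed to 15-concentration compound series for 22hr, then ONE-Glo luminescence was read.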
Sequence of Estrogen receptor (Homo sapiens) (P03372 whole entry, looked up): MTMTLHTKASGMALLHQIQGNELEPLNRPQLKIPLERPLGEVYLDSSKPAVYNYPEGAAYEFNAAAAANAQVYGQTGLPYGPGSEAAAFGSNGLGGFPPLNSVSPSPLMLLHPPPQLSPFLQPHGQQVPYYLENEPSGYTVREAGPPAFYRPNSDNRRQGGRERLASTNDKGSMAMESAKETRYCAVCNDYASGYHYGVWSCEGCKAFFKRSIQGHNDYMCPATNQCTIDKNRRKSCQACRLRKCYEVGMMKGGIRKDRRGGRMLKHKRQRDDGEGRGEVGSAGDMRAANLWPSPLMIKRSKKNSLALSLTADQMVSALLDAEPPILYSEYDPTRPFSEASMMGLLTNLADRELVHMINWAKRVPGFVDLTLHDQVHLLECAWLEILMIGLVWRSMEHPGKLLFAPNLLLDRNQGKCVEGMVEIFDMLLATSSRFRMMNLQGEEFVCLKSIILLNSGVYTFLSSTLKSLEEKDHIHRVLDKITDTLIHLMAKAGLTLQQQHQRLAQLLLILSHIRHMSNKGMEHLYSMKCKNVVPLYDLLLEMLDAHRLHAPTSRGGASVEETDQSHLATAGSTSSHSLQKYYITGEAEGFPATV

Results filed as inconclusive are left out. Active and inactive are the calls of the source. Unless noted, the call rests on the fitted dose curve; in most records, active means well fitted curve in the direction sought with a large enough effect in the repeat runs; inconclusive means weak or mixed curves; inactive means no such curve, though single readings can be large; an effect the other way counts as inactive or inconclusive.

In the case of `O=C(O)c1c(Cl)cccc1Cl`, the Potency entry in test [1], in test [2], in test [3], in test [4], in [5] and in test [6] was “inactive” each time. Further, the Potency result in test [7], in [8], in test [9], in [10], in [11] and in [12] was “inactive” each time. Besides, the Potency entry in [13] and in test [15] was “inactive” each time. In addition, the compound was called inactive in test [14].

Take `Cc1oc(-c2ccccc2)nc1CCC(=O)c1ccc(CC2SC(=O)NC2=O)cc1` (stereo unspecified): the Potency entry in [1], in [2], in [3], in [4], in test [7] and in test [8] was “inactive” each time. Also, in test [15], the Potency result is “inactive”. Besides, the Potency in test [12] was 6.68 µM (active). Besides, in [14], the call was inactive.

For the compound `CCCCCCCC[N+](CCCCCCCC)(CCCCCCCC)CCCCCCCC`, the Potency in test [1] is 61 µM (active); in [2], 9.67 µM (active); in [4] it was 61 µM (active); in [5], 17.2 µM (active); in test [6], 27.3 µM (active); in [8], 0.768 µM (active). In addition, the Potency was 17.2 µM (active) in [11], 30.6 µM (active) in test [12], 21.6 µM (active) in test [13] and 61 µM (active) in test [15]. For the same compound, the Potency entry in test [3], in test [7] and in test [16] was “inactive” throughout. In addition, the compound was called inactive in test [14].

For `c1ccc(CSCc2ccccc2)cc1`, the Potency result in test [1], in test [2], in [4], in test [5], in [6] and in test [7] was “inactive” each time. The Potency entry in test [11], in [12] and in test [13] was “inactive” throughout. In addition, the Potency in test [3] was 24.3 µM (active).

Take `NC(=O)C1(N2CCCCC2)CCN(CCCN2c3ccccc3CCc3ccc(Cl)cc32)CC1`: the Potency result in test [1], in test [3], in test [4], in [7] and in test [16] was “inactive” each time. In addition, the Potency in [2] was 26.6 µM (active); in [5] it was 23.7 µM (active); in test [6], 29.8 µM (active); in test [8] it was 8.41 µM (active); in test [10], 11.9 µM (active); in test [11] it was 23.7 µM (active). The Potency in test [12] was 13.3 µM (active); in test [13], 21.1 µM (active); in test [15], 29.8 µM (active). Besides, the result in test [14] was inactive.

For the compound `Clc1ccc2n[nH]nc2c1`, the Potency entry in [1], in [2], in [3], in test [4], in test [5] and in test [6] was “inactive” in each case. Also, the Potency result in test [7], in test [8], in test [11], in [12], in test [13] and in test [15] was “inactive” in each case. For the same compound, the compound was called inactive in test [14].

Source of the values: PubChem BioAssay (Tox21).
